PubChem BioAssay
“And” between values parts separate entries of the source, which are not always exact repeats. Identical values can stand only once. The source made the active and inactive calls.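 The calls were made as follows, unless noted: active = inhibition at or above 50% relative to wild type and mutant plate controls; inactive = inhibition below 50%.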

How the values were obtained:
[1] = inhibitors of TNFa-induced NFkB p65 translocation, primary screen, imaging, HUVEC, MLSMR starter and 10KST1 sets (AID 438;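 active = inhibition above 20% together with a positive visual image hit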;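 also: compound added about 3h40 before a 20 min TNFalpha stimulation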;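 as to inhibition: signal is the nuclear over cytoplasmic p65 intensity ratio per well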); conditions: HUVEC TNFa-induced p65 nuclear translocation; cell count: measured here: nuclei count (cytotoxicity indicator), at 2.08 µM; inhibition: at 2 µM, stronger effect = higher value, 0% TNFa-plus-vehicle, 100% no-TNFa wells
[2] = reduction of polyQ htt aggregates in cells – imaging, exon1htt(103Q)mCFP cells, high-content imaging, primary screen (AID 483;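 active = visual image review flags a hit and inhibition of aggregation exceeds 20%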;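 also: compound exposure lasted 3 days before fixation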;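 as to nuclei count: percent of the per-plate median nuclei count of sample wells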); conditions: exon1htt(103Q)mCFP cell line, aggregate imaging, at 2 µM; inhibition of aggregation: stronger effect = higher value; nuclei count: measured here: cell count, toxicity
[3] = endothelial E-selectin expression blockers – imaging, HUVEC, immunofluorescence, MLSMR starter and 10KST1 sets, primary screen (AID 487;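 active = visually confirmed hit in the image check and inhibition above 20%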;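 as to inhibition: signal is fraction of cell area covered by stained E-selectin grains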;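 as to nuclei count: 100% = median nuclei count of all wells on the same plate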); conditions: HUVEC TNFalpha-induced E-selectin immunofluorescence imaging, at 2 µM; inhibition: stronger effect = higher value; nuclei count: measured here: cell number, toxicity
[4] = Primary imaging screen for DUSP6 inhibitors that restore phospho-Erk in transfected HeLa cells, chemical complementation (AID 609;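 active = compounds giving at least 50% inhibition in the cell-based MKP-3 phosphatase rescue imaging test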;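 as to inhibition: phospho-Erk level distribution per well compared with pooled transfected vehicle control wells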); conditions: HeLa MKP-3 transfected, phospho-Erk imaging KS statistic, at 10 µM, cells stimulated with TPA for 15 min
[5] = molecular target: Dual specificity protein phosphatase 6 (Homo sapiens) (UniProt Q16828); assay: as above; conditions: HeLa MKP-3 transfected, phospho-Erk imaging KS statistic; at 10 µM; stronger effect = higher value; cells stimulated with TPA for 15 min
[6] = molecular target: Voltage-gated potassium channel subunit beta-2 (Rattus norvegicus) (UniProt P62483); assay: inhibitors of rat Kvbeta2 reductase activity – biochemical, NADPH fluorescence, primary screen (AID 622;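 active = fluorescence slope higher than the sample average by over 3 SD, cut at about -0.22 in these data, passing the limit was not always enough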;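 also: slope of raw intensity against log time taken from 70 to 1610 s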); conditions: recombinant KvBeta, 4-cyanobenzaldehyde reduction, at 10 µM, stronger effect = higher value
[7] = molecular target: Voltage-gated potassium channel subunit beta-2 (Rattus norvegicus) (UniProt P62483); assay: enhancers of rat Kvbeta2 NADPH turnover – biochemical, NADPH fluorescence, primary screen (AID 623;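 active = NADPH fluorescence slope more negative than the mean of all samples by about 3 SD, 99.7% confidence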;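 also: fluorescence intensity change per second fitted from 20 to 320 s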); conditions: Recombinant KvBeta, NADPH fluorescence decrease slope, 10 min; at 10 µM; stronger effect = lower value
[8] = molecular target: Alpha-2C adrenergic receptor (Homo sapiens) (UniProt P18825); assay: compounds altering alpha2C-coupled GIRK flux – cell-based, HEK293 alpha2C/GIRK1/2, thallium flux, primary screen (AID 624;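 active = fluorescence slope after compound addition differing from the mean of all screened samples at 99.7% confidence, in either direction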;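 also: slope of fluorescence ratio to pre-addition baseline per second over 15 to 24 s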); conditions: thallium flux BTC fluorescence, at 10 µM, actives lie on both sides
[9] = inhibitors of larval lipid processing in zebrafish, primary screen, whole organism, PED6 fluorescence, gall bladder and intestine (AID 686;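 active = a full or partial loss of lipid-probe fluorescence in the fish gall bladder, intestine or both, judged by eye; inactive = no fluorescence loss, or compound toxic to the fish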;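 also: larvae 5 to 7 days old with five fish per well; signal comes from phospholipase A2 cleavage of quenched PED6 carried via bile; overnight exposure to compound and PED6 before scoring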); conditions: Zebrafish larvae PED6 lipid processing, fluorescence scoring; screened at 20 µM (by protocol)
[10] = loss of swimming-algae plug formation – whole organism, Chlamydomonas reinhardtii, WT vs cilia-less mutant, absorbance, 96-well, primary screen (AID 463189); conditions: Chlamydomonas reinhardtii gravitaxis, OD600 absorbance, 2 days; at 10 µM; stronger effect = higher value;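 also: 0% = wild type cc124 cells in DMSO and 100% = ciliumless bld1 mutant cells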
[11] = blockers of RIG-like receptor reporter activation – cell-based, Sendai virus stimulus, luciferase, 10K MLSCN set, TLR/RLR signaling modifier project, primary screen (AID 602276;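 active = inhibition at or above 50% at 10 µM; inactive = inhibition below 50%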;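 also: firefly luciferase from ISG56 promoter only with Renilla not read in this screen; 0% = Sendai virus plus DMSO and 100% = medium plus DMSO without virus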); conditions: HEK293 RL24 IRF3 luciferase reporter, at 10 µM, stronger effect = higher value
[12] = TLR3 IRF3 reporter activation blockers – cell-based, poly I:C stimulus, luciferase, 10K MLSCN set, primary screen (AID 602277;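 active = inhibition of the reporter signal at or above 50%; inactive = inhibition below 50%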); conditions: HEK293-TLR3 RL24 IRF3 luciferase reporter, at 10 µM, stronger effect = higher value
[13] = measured here: cell density z-score
[14] = measured here: nuclear c-Myc green intensity z-score
[15] = measured here: nuclear pErk red intensity z-score, stronger effect = higher value

Dual specificity protein phosphatase 6 (Homo sapiens), sequence (Q16828 whole entry, looked up): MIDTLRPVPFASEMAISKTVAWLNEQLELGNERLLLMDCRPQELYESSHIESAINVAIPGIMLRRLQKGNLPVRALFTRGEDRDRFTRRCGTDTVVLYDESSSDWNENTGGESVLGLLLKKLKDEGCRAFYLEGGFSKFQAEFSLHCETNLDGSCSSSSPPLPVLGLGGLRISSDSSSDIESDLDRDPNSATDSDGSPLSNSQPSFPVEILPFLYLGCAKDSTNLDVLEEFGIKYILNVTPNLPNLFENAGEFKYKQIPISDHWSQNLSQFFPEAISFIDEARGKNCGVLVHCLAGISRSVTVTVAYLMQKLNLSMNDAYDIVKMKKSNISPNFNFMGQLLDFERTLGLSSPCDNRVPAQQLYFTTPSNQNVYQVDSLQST
Voltage-gated potassium channel subunit beta-2 (Rattus norvegicus), sequence (P62483 whole entry, looked up): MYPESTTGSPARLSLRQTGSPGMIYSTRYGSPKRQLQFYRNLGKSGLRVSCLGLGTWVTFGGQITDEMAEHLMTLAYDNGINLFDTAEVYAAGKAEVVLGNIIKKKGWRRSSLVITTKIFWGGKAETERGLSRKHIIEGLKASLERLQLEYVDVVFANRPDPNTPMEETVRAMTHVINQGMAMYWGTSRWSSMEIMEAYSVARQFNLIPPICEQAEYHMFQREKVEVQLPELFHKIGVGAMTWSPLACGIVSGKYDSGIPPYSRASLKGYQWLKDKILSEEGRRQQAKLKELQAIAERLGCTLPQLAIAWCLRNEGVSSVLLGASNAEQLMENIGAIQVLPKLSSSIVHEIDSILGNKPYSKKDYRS
Alpha-2C adrenergic receptor (Homo sapiens), sequence (P18825 whole entry, looked up): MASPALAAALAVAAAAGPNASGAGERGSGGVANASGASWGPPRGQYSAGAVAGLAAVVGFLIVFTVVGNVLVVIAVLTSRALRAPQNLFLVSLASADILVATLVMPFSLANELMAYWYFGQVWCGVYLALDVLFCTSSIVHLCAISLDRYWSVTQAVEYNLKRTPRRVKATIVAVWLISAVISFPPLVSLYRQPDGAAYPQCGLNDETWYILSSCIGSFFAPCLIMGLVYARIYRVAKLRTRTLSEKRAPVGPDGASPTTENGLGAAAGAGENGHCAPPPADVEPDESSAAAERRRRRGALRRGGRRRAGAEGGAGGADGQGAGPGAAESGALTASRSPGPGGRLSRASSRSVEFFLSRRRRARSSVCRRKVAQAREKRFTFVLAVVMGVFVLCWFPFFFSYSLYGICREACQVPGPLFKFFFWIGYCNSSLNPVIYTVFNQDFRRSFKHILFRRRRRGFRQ

SMILES	cell count [1]	inhibition [1]	inhibition of aggregation [2]	nuclei count [2] [%]	inhibition [3]	nuclei count [3] [%]	z-score [4, 13]	z-score [4, 14]	z-score [4, 15]	inhibition [5]	fluorescence slope [6]	NADPH fluorescence slope [7]	slope [8]	outcome [9]	inhibition [10]	inhibition [11]	inhibition [12]
NC(=O)OCC(COC(N)=O)c1ccccc1	615	-7.6% (inactive)	-2.4% (inactive)	114	-22.5% (inactive)	108	1.02	-0.593	-0.701	3.45% (inactive)	-0.44 (inactive)	-3.1e-05 (inactive)	0.00508 (inactive)	inactive	-4.89% (inactive) and -8.93% (inactive)	17.5% (inactive)	34.3% (inactive)
O=C(O)c1cc(-c2ccccc2)nc2ccccc12	572	-5.1% (inactive)	-4.1% (inactive)	92.2	-66.9% (inactive)	121	0.461	0.0575	-0.708	-0.493% (inactive)	-0.459 (inactive)	-5.4e-05 (inactive)	0.00561 (inactive)	inactive	-8.89% (inactive)	5.39% (inactive)	34.2% (inactive)
CCCC(=O)O[C@]1(C(=O)COC(C)=O)CC[C@H]2[C@@H]3C[C@H](F)C4=CC(=O)C=C[C@]4(C)[C@@]3(F)[C@@H](O)C[C@@]21C	642	-9.3% (inactive)	-34.4% (inactive)	61.6	-95.2% (inactive)	136	-0.0756	-0.093	0.355	-0.493% (inactive)	-0.5 (inactive)	-5.5e-05 (inactive)	0.00445 (inactive)	inactive	9.17% (inactive)	15.9% (inactive)	48.2% (inactive)
CN(C)CCCN1c2ccccc2Sc2ccc(Cl)cc21	556	0% (inactive)	14.2% (inactive)	101	-64.8% (inactive)	123	1.02	0.553	-0.0543	-0.828% (inactive)	-0.472 (inactive)	-6e-05 (inactive)	0.00356 (inactive)	inactive	67.6% (active) and 162% (active)	16.5% (inactive)	40.1% (inactive)
O=C(NO)c1ccccc1O	594	1.9% (inactive)	-2.3% (inactive)	103	-35.8% (inactive)	102	-0.325	-0.0884	-1.2	5.79% (inactive)	-0.458 (inactive)	-2.4e-05 (inactive)	0.00615 (inactive)	inactive	-11.3% (inactive)	5.89% (inactive)	19.5% (inactive)
Cc1c(CCC#N)c(N2CCN(C3CCCCC3)CC2)n2c(nc3ccccc32)c1C#N	433	-14.4% (inactive)	14.6% (inactive)	98.9	-38.1% (inactive)	128	0.167	-0.385	-0.671	13.7% (inactive)	-0.236 (inactive)	-5.2e-06 (inactive)	0.00599 (inactive)	inactive	8.11% (inactive)	19.2% (inactive)	17.3% (inactive)
CC(C)Cc1nc(N2CCN(C(=O)c3ccco3)CC2)c(C#N)c2c1CCC2	615	2% (inactive)	-13.4% (inactive)	106	-37.8% (inactive)	116	0.33	2.04	-0.551	-1.75% (inactive)	-0.498 (inactive)	-7e-05 (inactive)	0.00426 (inactive)	inactive	-2% (inactive)	10.7% (inactive)	12.6% (inactive)
COc1ccc(/C=C(/C#N)c2cccnc2)cc1OC	515	4.6% (inactive)	17.7% (inactive)	82.3	-17.2% (inactive)	112	0.571	-1.05	-1.32	1.48% (inactive)	-0.499 (inactive)	-4.4e-05 (inactive)	0.00455 (inactive)	inactive	-22% (inactive)	6.71% (inactive)	-45.5% (inactive)
CC(=O)OCC(=O)[C@@]12OC3(CCCC3)O[C@@H]1C[C@H]1[C@@H]3CCC4=CC(=O)C=C[C@]4(C)[C@@]3(F)[C@@H](O)C[C@@]12C	609	-5.2% (inactive)	-15.8% (inactive)	51.6	-15.3% (inactive)	118	0.724	0.328	0.81	5.42% (inactive)	-0.54 (inactive)	-2.6e-05 (inactive)	0.0055 (inactive)	inactive	22.1% (inactive)	8.27% (inactive)	39.3% (inactive)
OC(CCN1CCCC1)(c1ccccc1)C1CCCCC1 (stereo not given)	573	6.7% (inactive)	-8.9% (inactive)	114	-40.8% (inactive)	106	1.31	-0.388	-1.18	19.2% (inactive)	-0.528 (inactive)	-6.1e-05 (inactive)	0.00512 (inactive)	inactive	37.7% (inactive)	0.492% (inactive)	-2.26% (inactive)
CCOC(=O)c1[nH]c2ccccc2c1NC(=O)CCN1CCN(C(=O)OCC)CC1	626	-1.9% (inactive)	-2.8% (inactive)	104	1% (inactive)	144	-1.64	0.13	1.55	-5.26% (inactive)	-0.344 (inactive)	-4.4e-05 (inactive)	0.00527 (inactive)	inactive	-5.66% (inactive)	14.7% (inactive)	19.4% (inactive)
C=CCn1c(N)c(C(=O)OC(C)(C)C)c2nc3ccccc3nc21	370	-11.7% (inactive)	-9.4% (inactive)	100	-104% (inactive)	124	1.71	-2	-1.69	-2.59% (inactive)	-0.257 (inactive)	0.000211 (inactive)	0.00615 (inactive)	inactive	12.3% (inactive)	12.2% (inactive)	-1.21% (inactive)
Nc1ccc(S(=O)(=O)NC(=O)c2ccccc2)cc1	544	2.5% (inactive)	17.5% (inactive)	94.6	-116% (inactive)	110	-1.45	0.254	0.397	14.6% (inactive)	-0.517 (inactive)	-5.5e-05 (inactive)	0.00537 (inactive)	inactive	5.05% (inactive)	21.8% (inactive)	34.4% (inactive)
CC(=O)O[C@H]1C[C@@H]2CC[C@@H]3[C@H](CC[C@@]4(C)[C@H]3C[C@H]([N+]3(C)CCCCC3)[C@@H]4OC(C)=O)[C@@]2(C)C[C@@H]1[N+]1(C)CCCCC1	612	0.4% (inactive)	-15.2% (inactive)	115	-24.6% (inactive)	114	-0.612	0.0914	0.638	7.39% (inactive)	-0.45 (inactive)	2.4e-05 (inactive)	0.00404 (inactive)	inactive	0.263% (inactive) and 18.9% (inactive)	21.9% (inactive)	31.6% (inactive)
CCC(=O)c1ccc(O)cc1	663	0.5% (inactive)	-14% (inactive)	101	-19.7% (inactive)	118	-0.298	-0.183	0.759	19% (inactive)	-0.496 (inactive)	8.5e-06 (inactive)	0.00491 (inactive)	inactive	-6.67% (inactive)	13.6% (inactive)	5.36% (inactive)
CN(C)CCN(Cc1ccccc1)c1ccccn1	526	-10.5% (inactive)	18.7% (inactive)	98.3	-31.1% (inactive)	109	-0.393	0.385	-0.67	9.37% (inactive)	-0.432 (inactive)	-8.6e-05 (inactive)	0.00588 (inactive)	inactive	49.5% (inactive)	11.1% (inactive)	33.9% (inactive)
O=C(CCCN1CC=C(n2c(=O)[nH]c3ccccc32)CC1)c1ccc(F)cc1	658	-2.1% (inactive)	-8.1% (inactive)	105	-156% (inactive)	128	-0.186	0.167	0.602	19.2% (inactive)	-0.516 (inactive)	-7.4e-05 (inactive)	0.00484 (inactive)	inactive	5.84% (inactive)	-12.2% (inactive)	-37.3% (inactive)
CCCCN(CCCC)CCCOC(=O)c1ccc(N)cc1	680	-1.8% (inactive)	7.7% (inactive)	97.6	-60.2% (inactive)	130	-0.857	-0.989	0.993	-4.44% (inactive)	-0.511 (inactive)	-5.7e-05 (inactive)	0.00529 (inactive)	inactive	12.6% (inactive)	-12.8% (inactive)	56.3% (active)
CC(C)(S)[C@@H](N)C(=O)O	657	-4.4% (inactive)	-5.6% (inactive)	105	-120% (inactive)	138	1.21	-0.53	-0.44	3.45% (inactive)	-0.482 (inactive)	-4.6e-05 (inactive)	0.00423 (inactive)	inactive	-3.9% (inactive)	22.7% (inactive)	43.2% (inactive)
CCCC(=O)O[C@]1(C(=O)CCl)[C@@H](C)C[C@H]2[C@@H]3CCC4=CC(=O)C=C[C@]4(C)[C@@]3(F)C(=O)C[C@@]21C	614	-3.2% (inactive)	-2.9% (inactive)	63.4	-61.7% (inactive)	120	0.0825	0.587	-0.866	19.2% (inactive)	-0.535 (inactive)	-7e-05 (inactive)	0.00401 (inactive)	inactive	47.7% (inactive)	-12.4% (inactive)	-5.01% (inactive)
